ABHD5-PLIN5 inh = ABHD5-PLIN5 interaction inhibitors, primary screen, cell lysate, split luciferase complementation, luminescence; AID 602281, 2012; inhibition, % at 4 µM; Perilipin-5 (Homo sapiens) + 1-acylglycerol-3-phosphate O-acyltransferase ABHD5 (Homo …; Split G. princeps luciferase complementation, 4 h; 360,000 tested, 0.78% active;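 active = inhibition above the mean inhibition across every tested compound plus 3 SD, cut at about 22% in these data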
Target sequence (Q00G26 whole entry, looked up): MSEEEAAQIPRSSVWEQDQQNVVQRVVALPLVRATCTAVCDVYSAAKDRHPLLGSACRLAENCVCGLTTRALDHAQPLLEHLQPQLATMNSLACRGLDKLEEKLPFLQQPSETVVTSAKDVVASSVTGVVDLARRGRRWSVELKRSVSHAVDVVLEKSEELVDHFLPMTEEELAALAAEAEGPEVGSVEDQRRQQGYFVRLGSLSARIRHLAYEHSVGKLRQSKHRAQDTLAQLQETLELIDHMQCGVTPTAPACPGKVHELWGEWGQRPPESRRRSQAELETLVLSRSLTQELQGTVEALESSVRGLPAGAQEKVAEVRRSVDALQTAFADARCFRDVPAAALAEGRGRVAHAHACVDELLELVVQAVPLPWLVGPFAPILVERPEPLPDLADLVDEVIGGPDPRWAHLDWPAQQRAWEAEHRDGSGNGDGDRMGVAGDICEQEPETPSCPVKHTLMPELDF
Target sequence (Q8WTS1 whole entry, looked up): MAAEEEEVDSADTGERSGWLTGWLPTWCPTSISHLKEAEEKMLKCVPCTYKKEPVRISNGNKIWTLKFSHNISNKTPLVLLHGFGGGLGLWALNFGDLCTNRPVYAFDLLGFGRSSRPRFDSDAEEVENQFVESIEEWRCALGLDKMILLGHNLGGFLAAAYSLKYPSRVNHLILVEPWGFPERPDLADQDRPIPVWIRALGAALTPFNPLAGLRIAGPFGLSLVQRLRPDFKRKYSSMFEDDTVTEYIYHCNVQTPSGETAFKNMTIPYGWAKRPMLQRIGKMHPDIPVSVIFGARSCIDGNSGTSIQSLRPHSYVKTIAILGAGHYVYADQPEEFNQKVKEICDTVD
Peg3 prom inh = Peg3 promoter-driven luciferase inhibitors, primary screen, cell-based, HeLa, luciferase luminescence; AID 588405, 2011; HeLa PEG-Prom luciferase reporter, overnight; 360,000 tested, 1.7% active; inhibition, % at 20 µM;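 active = inhibition of at least 50% at 20 µM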
Shn3 3UTR inh = reduction of Shn3 3'UTR firefly luciferase signal, primary screen, Schnurri-3 inhibitor project, cell-based, Clone20 osteoblasts, set 2 | Clone20 osteoblast Shn3 3'UTR firefly luciferase, 24 h | inhibition, % at 12.5 µM | 360,000 tested, 0.52% active | AID 588674, 2011;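 active = mean inhibition of at least 75% with every replicate also reaching 75%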
PAX8 reporter = inhibitors of PAX8-driven TPO luciferase reporter, primary screen, RMG-I cells, single concentration; 360,000 tested, 1.2% active; AID 652154, 2013; inhibition, % at 12.6 µM; SteadyGlo, 24 h;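 active = mean replicate inhibition at least 60% with every replicate also reaching 60%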;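 also: luciferase light reporting Pax8 driven TPO promoter activity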
EWS-Fli block = EWS/Fli-driven NR0B1 reporter inhibitors, primary screen, A673 cells, NR0B1 luciferase, luminescence, MLPCN library; viability-normalised; inhibition, % at 12.6 µM; 350,000 tested, 0.67% active;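 active = mean inhibition of at least 50% after viability correction, with every replicate also passing that limit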;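 also: firefly luciferase signal divided by Alamar Blue viability fluorescence both relative to DMSO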
TRPM1 prom inh = inhibitors of MITF-dependent TRPM1 promoter reporter, primary screen, cell-based, SK-MEL-5, single point, luciferase. SK-MEL-5 TRPM1 promoter luciferase, 24 h. inhibition, % at 12.5 µM. 330,000 tested, 0.83% active. AID 488899, 2010;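 active = mean inhibition across replicates of 60% or more, whatever share of single replicates reaches that level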
Large screens that a line does not name were inactive; ! = a repeat was not active. Shown are actives, neighbours in structure and some others; about 3% of the full set was active somewhere.

COc1ccc(NC(=O)Nc2ccc3c(c2)CC(=O)N([C@H](C)CO)C[C@H](C)[C@@H](CN(C)Cc2ccc(Oc4ccccc4)cc2)O3)cc1	PAX8 reporter 69 (no result: ABHD5-PLIN5 inh, Peg3 prom inh, Shn3 3UTR inh, TRPM1 prom inh)
O=C(O)c1cccc(N/N=C/c2cccc3ccccc23)c1	TRPM1 prom inh 81
Cc1cc(C)c2nc(SCC(=O)N3CC(=O)Nc4ccccc43)c(C#N)cc2c1	PAX8 reporter 97 (no result: EWS-Fli block)
O=C(C[C@@H]1C=C[C@@H](NC(=O)C2CCOCC2)[C@@H](CO)O1)Nc1ccc(-c2ccccc2)cc1	none (no result: ABHD5-PLIN5 inh, Peg3 prom inh, Shn3 3UTR inh, TRPM1 prom inh)
CC(C)[C@H](CO)Nc1nc(NCc2ccc(S(N)(=O)=O)cc2)c2ncn(C(C)C)c2n1	PAX8 reporter 69
CCCCc1c(-c2ccccc2OC)ncn1Cc1ccc(C)cc1	PAX8 reporter 61.3 (no result: ABHD5-PLIN5 inh, Peg3 prom inh, Shn3 3UTR inh, TRPM1 prom inh)
Cc1nc2sc(C(c3ccco3)N3CCN(C(c4ccccc4)c4ccccc4)CC3)c(O)n2n1 (stereo not given)	PAX8 reporter 88 (no result: TRPM1 prom inh)
CN(C(=O)COc1ccccc1)c1nnc(-c2cccnc2)s1	none (no result: EWS-Fli block)
Cc1[nH]c2ccccc2c1C(=O)C(C)OC(=O)c1ccc([N+](=O)[O-])o1 (stereo not given)	PAX8 reporter 61.7
O=c1oc2ccccc2c(NC(c2ccccc2)c2ccccc2)c1[N+](=O)[O-]	none (no result: EWS-Fli block)
Cc1cccc(S(=O)(=O)N(C)C[C@@H]2OCc3ccccc3-c3c(n(C)c4ccccc34)C(=O)N([C@H](C)CO)C[C@@H]2C)c1	none (no result: ABHD5-PLIN5 inh, Peg3 prom inh, Shn3 3UTR inh, PAX8 reporter, TRPM1 prom inh)
CC1=NN(c2nc(-c3ccc(C)cc3)cs2)C(=O)C1N=Nc1ccccc1O (stereo not given)	Shn3 3UTR inh 92.2, TRPM1 prom inh 68.9
Cn1cc([N+](=O)[O-])c(C(=O)Nc2nc(-c3ccc(Cl)cc3)cs2)n1	Peg3 prom inh 106, TRPM1 prom inh 83 (no result: PAX8 reporter, EWS-Fli block)
CN(C)CCCN(C(=O)c1ccc(Br)s1)c1nc2cc3c(cc2s1)OCO3	Peg3 prom inh 59
C[C@H]1CN([C@@H](C)CO)C(=O)c2cccc(NS(=O)(=O)c3ccc(Cl)cc3)c2O[C@H]1CN(C)C(=O)Nc1ccc(F)cc1	none (no result: ABHD5-PLIN5 inh, Peg3 prom inh, Shn3 3UTR inh, TRPM1 prom inh)
COc1ccc(N(C(=O)CCl)C(C(=O)NCCc2ccccc2)c2cccs2)cc1Cl (stereo not given)	Peg3 prom inh 102.1, Shn3 3UTR inh inconclusive, PAX8 reporter 104.2, EWS-Fli block 68.4, TRPM1 prom inh 85.6
CCC(C)Nc1ccc(NC(C)CC)cc1 (stereo not given)	Peg3 prom inh 65, Shn3 3UTR inh 89, TRPM1 prom inh 97 (no result: PAX8 reporter, EWS-Fli block)
COCC(=O)OC1CCn2c1nc1c2C(=O)C(C)=C(NC(C)=O)C1=O (stereo not given)	Peg3 prom inh 84.9, Shn3 3UTR inh 88.7, PAX8 reporter 115.3, TRPM1 prom inh 85.6
CNC[C@H]1Oc2ccc(NC(=O)C3CC3)cc2CC(=O)N([C@H](C)CO)C[C@@H]1C	none (no result: ABHD5-PLIN5 inh, Peg3 prom inh, Shn3 3UTR inh, TRPM1 prom inh)
COc1ccc(/C=c2/sc3n(c2=O)C(c2ccccc2OC)C2=C(N=3)c3ccccc3CC2)cc1O (stereo not given)	PAX8 reporter 93 (no result: EWS-Fli block)
COc1cccc(S(=O)(=O)N(C)C[C@H]2OCc3ccccc3-c3c(n(C)c4ccccc34)C(=O)N([C@H](C)CO)C[C@@H]2C)c1	PAX8 reporter 66 (no result: ABHD5-PLIN5 inh, Peg3 prom inh, Shn3 3UTR inh, TRPM1 prom inh)
O=C(NCC1CC1)[C@H]1[C@H](CO)[C@H]2Cn3c(ccc(/C=C/c4ccccc4)c3=O)[C@@H]1N2C(=O)C1CC1	none (no result: ABHD5-PLIN5 inh, Peg3 prom inh, Shn3 3UTR inh, PAX8 reporter, TRPM1 prom inh)
CN(C)CCNc1ncnc2oc(-c3ccccc3)c(-c3ccccc3)c12	Peg3 prom inh 71
COc1ccccc1S(=O)(=O)N[C@H]1C=C[C@H](CC(=O)N2CCOCC2)O[C@@H]1CO	none (no result: ABHD5-PLIN5 inh, Peg3 prom inh, Shn3 3UTR inh, TRPM1 prom inh)
C[C@H]1CN([C@@H](C)CO)C(=O)c2cc(C#CCN(C)C)cnc2O[C@@H]1CN(C)C(=O)CN1CCOCC1	none (no result: ABHD5-PLIN5 inh, Peg3 prom inh, Shn3 3UTR inh, TRPM1 prom inh)
CCN(C[C@H]1N[C@H](CO)[C@@H]1c1ccc(-c2cccc(F)c2)cc1)C(=O)COC	none (no result: ABHD5-PLIN5 inh, Peg3 prom inh, Shn3 3UTR inh, TRPM1 prom inh)
Cc1ccc(C(=O)NC(NCc2ccccc2)C(Cl)(Cl)Cl)cc1 (stereo not given)	PAX8 reporter 145
COc1ccc(N(C(=O)c2ccco2)C(C(=O)NC2CCCCC2)c2cccs2)cc1OC (stereo not given)	none (no result: PAX8 reporter, EWS-Fli block)
COCc1cc(CN2CCCC(C(=O)Nc3ccc(-c4ccco4)cc3)C2)ccc1OC (stereo not given)	ABHD5-PLIN5 inh 32
C[C@H](CO)N1C[C@H](C)[C@@H](CN(C)Cc2ccc(C(F)(F)F)cc2)Oc2ccc(NC(=O)Nc3ccccc3)cc2C1=O	none (no result: ABHD5-PLIN5 inh, Peg3 prom inh, Shn3 3UTR inh, PAX8 reporter, TRPM1 prom inh)
Cc1ccc(S(=O)(=O)N[C@@H]2CC[C@@H](CCNC(=O)c3ccc4c(c3)OCO4)O[C@@H]2CO)cc1	none (no result: ABHD5-PLIN5 inh, Peg3 prom inh, Shn3 3UTR inh, TRPM1 prom inh)
CCC(=O)NC(C)c1cc(Cl)c2cccnc2c1O (stereo not given)	Shn3 3UTR inh 91
O=C(CN1C(=O)/C(=C/c2ccccc2)SC1=S)NNC(=O)c1ccccc1O	none
COc1cc2c(-c3ccccc3O)nc3c(c(C)nn3-c3ccccc3)c2cc1OC	Peg3 prom inh 57.0 (no result: EWS-Fli block)
COc1ccc(C(NC(C)=O)c2cc(Cl)c3cccnc3c2O)cc1OC (stereo not given)	Shn3 3UTR inh 89
Cn1ncc2c(N3CCN(c4ccc(Cl)c(Cl)c4)CC3)ncnc21	Peg3 prom inh 100
C=CCn1c(=O)c2ccccc2n2c(SCC(=O)/C(C#N)=C(\C)N)nnc12	Shn3 3UTR inh 93.3! (no result: PAX8 reporter)
COc1ccc(NC(=O)Nc2ccc3c(c2)C(=O)N([C@@H](C)CO)C[C@@H](C)[C@H](CN(C)Cc2ccc(C(F)(F)F)cc2)O3)cc1	PAX8 reporter 90.9 (no result: ABHD5-PLIN5 inh, Peg3 prom inh, Shn3 3UTR inh, TRPM1 prom inh)
CCC(=O)N1CC[C@@H]2[C@H](CO)Nc3ccc(-c4ccccc4)cc3[C@@H]21	none (no result: ABHD5-PLIN5 inh, Peg3 prom inh, Shn3 3UTR inh, TRPM1 prom inh)
CCNC(=O)C[C@@H]1CC[C@@H]2[C@@H](COc3ccc(NC(=O)Cc4cccs4)cc3C(=O)N2C)O1	none (no result: ABHD5-PLIN5 inh, Peg3 prom inh, Shn3 3UTR inh, TRPM1 prom inh)
C[C@@H]1CN([C@H](C)CO)C(=O)c2cccc(NC(=O)NC3CCCCC3)c2O[C@@H]1CN(C)Cc1ccc2c(c1)OCO2	none (no result: ABHD5-PLIN5 inh, Peg3 prom inh, Shn3 3UTR inh, TRPM1 prom inh)
CCOC(=O)N=S(N)(=O)c1ccccc1 (stereo not given)	none (no result: PAX8 reporter)
C/C(=N\NC(=O)c1ccccc1Cl)c1ccccn1	Shn3 3UTR inh 92
O=S(=O)(Nc1cccc(-c2cn3cccnc3n2)c1)c1ccc(Cl)cc1	PAX8 reporter 131.8
CN(c1ccccc1)c1ccc(/C=C/[N+](=O)[O-])cc1	ABHD5-PLIN5 inh 88, Peg3 prom inh 103, Shn3 3UTR inh 94, EWS-Fli block 64, TRPM1 prom inh 92
CCCNC(=O)[C@@H]1[C@@H](CO)[C@@H]2Cn3c(ccc(-c4ccccc4)c3=O)[C@H]1N2C(=O)Nc1ccccc1	none (no result: ABHD5-PLIN5 inh, Peg3 prom inh, Shn3 3UTR inh, TRPM1 prom inh)
CN(C)CCNCCCNc1c2ccccc2nc2cccc([N+](=O)[O-])c12	Peg3 prom inh 98.3, TRPM1 prom inh 103.2
CCN(C(=O)COC(=O)/C=C/c1nc2ccccc2s1)c1c(N)n(Cc2ccccc2)c(=O)[nH]c1=O	none
